Results taken from the supplement of paper PMC11732987, “Enantioselective OTUD7B fragment discovery through chemoproteomics screening and high-throughput optimisation” (Communications Chemistry, 2025).

Experiments:
Assay in all cases: log2 ratio of Biotin-Ahx-Ub-VS probe labelling (fragment/DMSO); higher = less target engagement (more negative = stronger competition), active = hit call of the paper (q ≤ 0.05, log2 ratio ≤ -1)
Details in all cases: compound concentration: 200 uM; treatment time: 3 h
USP42 = biological target: T1, USP42 (UniProt Q9H9J4)
T1 sequence (whole entry): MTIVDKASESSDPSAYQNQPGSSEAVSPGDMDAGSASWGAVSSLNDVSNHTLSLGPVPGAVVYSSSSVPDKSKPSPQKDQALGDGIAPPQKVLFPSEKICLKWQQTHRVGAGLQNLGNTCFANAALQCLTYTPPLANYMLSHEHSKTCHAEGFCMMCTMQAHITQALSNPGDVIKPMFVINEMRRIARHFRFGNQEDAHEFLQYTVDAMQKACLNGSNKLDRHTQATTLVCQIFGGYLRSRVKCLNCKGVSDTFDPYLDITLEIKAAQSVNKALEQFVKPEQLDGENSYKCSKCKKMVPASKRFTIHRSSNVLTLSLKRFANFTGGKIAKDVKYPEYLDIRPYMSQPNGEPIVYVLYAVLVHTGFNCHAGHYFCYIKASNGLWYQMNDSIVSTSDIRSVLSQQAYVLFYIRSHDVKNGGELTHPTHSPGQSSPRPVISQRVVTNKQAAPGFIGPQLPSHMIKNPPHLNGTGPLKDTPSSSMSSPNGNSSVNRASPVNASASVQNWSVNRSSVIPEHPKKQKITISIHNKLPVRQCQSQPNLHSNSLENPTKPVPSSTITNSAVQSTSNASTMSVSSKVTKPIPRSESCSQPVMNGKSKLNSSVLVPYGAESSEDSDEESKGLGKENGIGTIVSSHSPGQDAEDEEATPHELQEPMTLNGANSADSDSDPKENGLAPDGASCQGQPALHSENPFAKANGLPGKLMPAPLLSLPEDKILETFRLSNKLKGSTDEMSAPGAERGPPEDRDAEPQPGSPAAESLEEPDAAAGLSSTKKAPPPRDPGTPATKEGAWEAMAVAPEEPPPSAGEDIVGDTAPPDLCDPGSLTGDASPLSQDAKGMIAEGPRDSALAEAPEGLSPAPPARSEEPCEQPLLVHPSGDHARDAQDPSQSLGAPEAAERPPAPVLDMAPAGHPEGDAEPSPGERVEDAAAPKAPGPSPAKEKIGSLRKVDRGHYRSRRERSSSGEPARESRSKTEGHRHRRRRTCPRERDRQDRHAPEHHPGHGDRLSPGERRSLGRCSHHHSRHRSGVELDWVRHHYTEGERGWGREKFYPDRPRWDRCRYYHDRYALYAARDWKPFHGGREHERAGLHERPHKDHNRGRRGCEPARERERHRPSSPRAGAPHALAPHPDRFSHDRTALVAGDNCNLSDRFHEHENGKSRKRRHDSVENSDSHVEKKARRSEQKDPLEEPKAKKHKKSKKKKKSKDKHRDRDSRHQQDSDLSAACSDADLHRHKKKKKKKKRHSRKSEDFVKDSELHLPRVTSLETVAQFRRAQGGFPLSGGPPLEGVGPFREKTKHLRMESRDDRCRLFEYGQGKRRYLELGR
How it was run: (§1)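 HEK293T lysate in Tris/CHAPS/IGEPAL buffer with protease inhibitors (495 µg per sample) was given fragment at 200 µM or vehicle for 3 h, in triplicate. It then received Biotin-Ahx-Ub-VS at 0.5 µM final for 1 h. Labelled DUBs were NeutrAvidin-enriched, digested with LysC and trypsin, and run by diaPASEF LC-MS/MS. Values are average log2 fragment/vehicle ratios by unpaired t-test on global-median-normalised Spectronaut quantities of proteins with ≥2 unique peptides.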

USP46 = USP46 (UniProt P62068)
How it was run: as §1

USP47 = biological target: T2, USP47 (UniProt Q96K76)
T2 sequence (whole entry): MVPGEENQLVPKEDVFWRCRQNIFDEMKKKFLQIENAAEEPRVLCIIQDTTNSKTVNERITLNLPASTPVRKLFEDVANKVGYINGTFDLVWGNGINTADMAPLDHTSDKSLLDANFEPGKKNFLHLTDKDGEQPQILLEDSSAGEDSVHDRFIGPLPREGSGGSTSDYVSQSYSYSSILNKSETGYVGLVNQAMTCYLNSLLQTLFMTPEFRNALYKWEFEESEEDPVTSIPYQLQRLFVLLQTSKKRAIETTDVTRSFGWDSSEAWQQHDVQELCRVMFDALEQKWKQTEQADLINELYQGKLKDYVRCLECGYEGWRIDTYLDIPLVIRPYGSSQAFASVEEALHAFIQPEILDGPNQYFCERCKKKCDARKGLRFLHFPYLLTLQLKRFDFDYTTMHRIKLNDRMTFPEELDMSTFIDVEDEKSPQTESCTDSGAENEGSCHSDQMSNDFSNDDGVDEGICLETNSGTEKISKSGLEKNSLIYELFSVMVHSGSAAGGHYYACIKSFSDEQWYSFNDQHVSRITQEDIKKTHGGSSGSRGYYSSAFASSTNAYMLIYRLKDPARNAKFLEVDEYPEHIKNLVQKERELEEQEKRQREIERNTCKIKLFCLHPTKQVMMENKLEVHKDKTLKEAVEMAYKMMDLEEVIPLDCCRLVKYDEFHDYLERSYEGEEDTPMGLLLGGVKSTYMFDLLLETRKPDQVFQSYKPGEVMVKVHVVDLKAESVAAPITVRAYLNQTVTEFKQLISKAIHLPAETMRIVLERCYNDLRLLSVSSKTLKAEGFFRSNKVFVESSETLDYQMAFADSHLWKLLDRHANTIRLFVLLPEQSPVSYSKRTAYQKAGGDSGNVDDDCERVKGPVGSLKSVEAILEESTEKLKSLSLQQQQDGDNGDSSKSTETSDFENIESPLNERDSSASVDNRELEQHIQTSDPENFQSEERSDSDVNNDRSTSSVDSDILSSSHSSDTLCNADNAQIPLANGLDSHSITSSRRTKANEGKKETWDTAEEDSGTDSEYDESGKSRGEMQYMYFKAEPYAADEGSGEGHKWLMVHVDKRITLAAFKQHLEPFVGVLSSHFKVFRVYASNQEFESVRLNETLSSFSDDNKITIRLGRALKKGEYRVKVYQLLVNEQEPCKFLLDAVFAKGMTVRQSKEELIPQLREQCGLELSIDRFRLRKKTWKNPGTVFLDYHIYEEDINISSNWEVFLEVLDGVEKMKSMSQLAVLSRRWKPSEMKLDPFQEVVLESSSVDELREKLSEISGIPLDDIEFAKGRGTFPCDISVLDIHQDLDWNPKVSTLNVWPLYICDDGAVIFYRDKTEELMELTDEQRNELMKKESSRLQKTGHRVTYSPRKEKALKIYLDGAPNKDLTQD
How it was run: as §1

USP48 = biological target: T3, USP48 (UniProt Q86UV5)
T3 sequence (whole entry): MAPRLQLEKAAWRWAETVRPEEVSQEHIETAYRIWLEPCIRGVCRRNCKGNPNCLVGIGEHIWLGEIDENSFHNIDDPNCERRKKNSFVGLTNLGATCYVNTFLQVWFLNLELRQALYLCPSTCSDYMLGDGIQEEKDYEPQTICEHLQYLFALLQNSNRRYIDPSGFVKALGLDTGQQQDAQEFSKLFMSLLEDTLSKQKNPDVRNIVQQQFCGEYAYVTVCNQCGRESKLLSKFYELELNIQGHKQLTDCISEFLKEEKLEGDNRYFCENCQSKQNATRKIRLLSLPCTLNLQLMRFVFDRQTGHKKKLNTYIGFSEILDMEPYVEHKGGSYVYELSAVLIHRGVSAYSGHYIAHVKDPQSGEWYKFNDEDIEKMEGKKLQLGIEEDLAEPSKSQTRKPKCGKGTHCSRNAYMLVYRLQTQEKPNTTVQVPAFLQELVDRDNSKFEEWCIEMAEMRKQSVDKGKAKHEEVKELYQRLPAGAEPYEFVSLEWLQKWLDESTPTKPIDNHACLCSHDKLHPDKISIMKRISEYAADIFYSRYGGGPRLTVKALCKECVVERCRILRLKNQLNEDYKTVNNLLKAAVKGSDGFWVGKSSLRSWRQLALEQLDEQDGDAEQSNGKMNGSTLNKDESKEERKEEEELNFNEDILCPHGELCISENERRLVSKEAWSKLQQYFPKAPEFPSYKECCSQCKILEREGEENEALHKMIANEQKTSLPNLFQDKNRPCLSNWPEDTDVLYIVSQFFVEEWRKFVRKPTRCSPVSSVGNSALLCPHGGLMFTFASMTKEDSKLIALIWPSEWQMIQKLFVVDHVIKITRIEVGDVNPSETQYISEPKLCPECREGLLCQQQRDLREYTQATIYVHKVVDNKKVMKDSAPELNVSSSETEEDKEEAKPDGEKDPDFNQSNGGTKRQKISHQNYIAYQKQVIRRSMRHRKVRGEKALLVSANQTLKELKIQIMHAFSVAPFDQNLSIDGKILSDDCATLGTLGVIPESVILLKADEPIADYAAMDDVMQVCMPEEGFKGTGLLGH
How it was run: as §1

USP5 = biological target: T4, USP5 (UniProt P45974)
T4 sequence (whole entry): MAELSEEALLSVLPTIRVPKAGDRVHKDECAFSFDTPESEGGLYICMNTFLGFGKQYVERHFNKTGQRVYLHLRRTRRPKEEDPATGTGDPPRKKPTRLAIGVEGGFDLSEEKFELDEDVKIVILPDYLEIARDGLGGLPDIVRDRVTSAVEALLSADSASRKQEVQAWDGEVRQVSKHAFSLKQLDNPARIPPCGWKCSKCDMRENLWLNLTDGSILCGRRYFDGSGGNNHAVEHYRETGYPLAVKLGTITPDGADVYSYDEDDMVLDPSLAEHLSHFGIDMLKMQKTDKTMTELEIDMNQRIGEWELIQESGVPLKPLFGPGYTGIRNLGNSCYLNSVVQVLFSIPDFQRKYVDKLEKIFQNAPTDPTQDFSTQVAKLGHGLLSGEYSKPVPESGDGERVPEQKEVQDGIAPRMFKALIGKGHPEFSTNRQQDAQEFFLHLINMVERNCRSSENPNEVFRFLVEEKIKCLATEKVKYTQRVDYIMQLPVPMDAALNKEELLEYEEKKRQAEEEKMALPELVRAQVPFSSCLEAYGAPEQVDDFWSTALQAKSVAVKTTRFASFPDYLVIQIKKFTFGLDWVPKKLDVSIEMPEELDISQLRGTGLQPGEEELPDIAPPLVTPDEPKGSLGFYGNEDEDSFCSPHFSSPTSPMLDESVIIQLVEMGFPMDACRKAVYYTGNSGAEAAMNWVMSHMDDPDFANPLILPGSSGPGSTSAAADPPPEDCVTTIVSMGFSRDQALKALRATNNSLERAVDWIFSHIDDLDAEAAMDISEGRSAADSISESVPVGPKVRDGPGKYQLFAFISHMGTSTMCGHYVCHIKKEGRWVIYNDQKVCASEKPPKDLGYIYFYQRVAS
How it was run: as §1

USP54 = USP54 (UniProt Q70EL1)
How it was run: as §1

USP7 = USP7 (UniProt Q93009)
How it was run: as §1

USP8 = biological target: T5, USP8 (UniProt P40818)
T5 sequence (whole entry): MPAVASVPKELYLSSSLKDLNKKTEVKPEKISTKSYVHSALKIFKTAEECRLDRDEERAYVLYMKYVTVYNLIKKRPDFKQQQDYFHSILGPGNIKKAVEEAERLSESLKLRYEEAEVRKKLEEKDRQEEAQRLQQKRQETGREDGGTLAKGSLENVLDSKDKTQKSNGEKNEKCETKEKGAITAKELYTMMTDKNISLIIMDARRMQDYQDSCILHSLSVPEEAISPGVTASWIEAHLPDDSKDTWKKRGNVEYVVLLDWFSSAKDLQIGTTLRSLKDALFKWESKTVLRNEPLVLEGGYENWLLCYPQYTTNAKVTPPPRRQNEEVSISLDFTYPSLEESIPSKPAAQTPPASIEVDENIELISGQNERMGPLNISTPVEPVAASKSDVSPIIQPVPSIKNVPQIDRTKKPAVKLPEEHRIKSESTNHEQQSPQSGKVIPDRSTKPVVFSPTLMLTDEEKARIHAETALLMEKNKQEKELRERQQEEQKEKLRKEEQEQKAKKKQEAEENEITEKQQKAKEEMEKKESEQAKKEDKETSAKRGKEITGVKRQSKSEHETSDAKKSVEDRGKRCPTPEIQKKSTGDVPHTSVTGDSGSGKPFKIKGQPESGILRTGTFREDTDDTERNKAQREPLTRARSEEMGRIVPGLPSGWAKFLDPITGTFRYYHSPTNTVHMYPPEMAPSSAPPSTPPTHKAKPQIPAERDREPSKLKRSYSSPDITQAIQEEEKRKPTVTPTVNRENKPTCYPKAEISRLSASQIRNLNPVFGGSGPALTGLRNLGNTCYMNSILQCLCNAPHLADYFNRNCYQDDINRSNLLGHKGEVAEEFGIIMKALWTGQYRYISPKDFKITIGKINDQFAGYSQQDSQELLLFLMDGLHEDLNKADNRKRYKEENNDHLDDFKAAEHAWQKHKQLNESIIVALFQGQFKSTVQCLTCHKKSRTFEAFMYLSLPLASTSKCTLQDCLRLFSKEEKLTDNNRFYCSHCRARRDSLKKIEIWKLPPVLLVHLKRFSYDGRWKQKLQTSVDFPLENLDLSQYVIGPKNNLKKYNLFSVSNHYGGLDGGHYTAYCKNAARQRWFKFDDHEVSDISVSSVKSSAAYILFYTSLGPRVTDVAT
How it was run: as §1

USP9X = USP9X (UniProt Q93008)
How it was run: as §1

UniProt O00487 = biological target: UniProt O00487
How it was run: as §1

Measured: log2 ratio of Biotin-Ahx-Ub-VS probe labelling

Chain of USP54 (Q70EL1 whole entry): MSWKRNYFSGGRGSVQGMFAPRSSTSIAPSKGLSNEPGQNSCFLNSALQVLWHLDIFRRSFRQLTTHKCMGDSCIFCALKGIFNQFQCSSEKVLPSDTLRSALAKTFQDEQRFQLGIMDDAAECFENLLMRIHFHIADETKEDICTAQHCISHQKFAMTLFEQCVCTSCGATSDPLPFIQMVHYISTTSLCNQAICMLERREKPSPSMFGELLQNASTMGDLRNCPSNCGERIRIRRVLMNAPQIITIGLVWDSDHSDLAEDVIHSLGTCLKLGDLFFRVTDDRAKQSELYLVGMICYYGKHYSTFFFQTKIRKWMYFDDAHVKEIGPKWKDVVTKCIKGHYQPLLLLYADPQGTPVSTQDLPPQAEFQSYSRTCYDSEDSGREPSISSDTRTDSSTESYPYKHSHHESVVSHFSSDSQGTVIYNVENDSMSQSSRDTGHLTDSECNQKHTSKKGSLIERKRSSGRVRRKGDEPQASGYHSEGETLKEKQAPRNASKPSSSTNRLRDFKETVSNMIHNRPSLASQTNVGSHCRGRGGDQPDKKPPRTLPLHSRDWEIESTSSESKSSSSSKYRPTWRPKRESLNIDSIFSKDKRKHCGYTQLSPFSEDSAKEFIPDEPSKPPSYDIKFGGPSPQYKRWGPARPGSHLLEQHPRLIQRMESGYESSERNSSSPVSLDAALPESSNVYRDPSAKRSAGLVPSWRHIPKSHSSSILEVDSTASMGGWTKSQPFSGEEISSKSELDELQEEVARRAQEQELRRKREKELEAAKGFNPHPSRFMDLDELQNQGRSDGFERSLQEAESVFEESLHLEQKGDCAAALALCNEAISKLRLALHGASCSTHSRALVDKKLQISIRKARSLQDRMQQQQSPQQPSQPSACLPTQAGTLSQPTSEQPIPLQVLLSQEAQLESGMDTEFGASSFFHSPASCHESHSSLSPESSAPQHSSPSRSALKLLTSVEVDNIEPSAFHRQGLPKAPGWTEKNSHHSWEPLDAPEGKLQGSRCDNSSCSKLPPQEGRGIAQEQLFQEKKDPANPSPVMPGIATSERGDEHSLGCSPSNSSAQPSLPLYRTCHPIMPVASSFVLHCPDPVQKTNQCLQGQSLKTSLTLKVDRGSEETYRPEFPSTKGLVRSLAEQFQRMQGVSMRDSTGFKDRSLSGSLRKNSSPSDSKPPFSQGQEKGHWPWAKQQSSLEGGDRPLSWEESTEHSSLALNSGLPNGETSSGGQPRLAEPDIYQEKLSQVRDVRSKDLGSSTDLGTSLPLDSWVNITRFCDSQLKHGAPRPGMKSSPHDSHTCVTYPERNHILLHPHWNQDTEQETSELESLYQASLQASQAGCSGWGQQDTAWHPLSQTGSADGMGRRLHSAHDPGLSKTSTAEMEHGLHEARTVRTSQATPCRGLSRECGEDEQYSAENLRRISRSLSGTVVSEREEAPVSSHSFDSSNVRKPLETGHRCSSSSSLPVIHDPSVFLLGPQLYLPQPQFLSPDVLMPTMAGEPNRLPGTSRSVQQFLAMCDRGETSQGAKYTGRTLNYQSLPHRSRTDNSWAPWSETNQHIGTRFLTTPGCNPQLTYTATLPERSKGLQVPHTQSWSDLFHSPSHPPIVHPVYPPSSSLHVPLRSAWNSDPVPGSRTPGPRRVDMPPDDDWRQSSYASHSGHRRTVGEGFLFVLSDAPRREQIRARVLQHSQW
Chain of UniProt O00487 (O00487 whole entry): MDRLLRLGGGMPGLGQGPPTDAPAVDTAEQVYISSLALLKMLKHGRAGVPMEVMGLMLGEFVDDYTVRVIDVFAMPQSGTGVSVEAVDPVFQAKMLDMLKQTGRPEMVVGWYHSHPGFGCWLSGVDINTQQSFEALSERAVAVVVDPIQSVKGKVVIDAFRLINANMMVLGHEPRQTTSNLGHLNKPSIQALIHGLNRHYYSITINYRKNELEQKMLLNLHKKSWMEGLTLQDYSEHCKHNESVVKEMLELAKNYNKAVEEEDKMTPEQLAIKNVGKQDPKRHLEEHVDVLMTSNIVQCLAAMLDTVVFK
Chain of USP7 (Q93009 whole entry, looked up): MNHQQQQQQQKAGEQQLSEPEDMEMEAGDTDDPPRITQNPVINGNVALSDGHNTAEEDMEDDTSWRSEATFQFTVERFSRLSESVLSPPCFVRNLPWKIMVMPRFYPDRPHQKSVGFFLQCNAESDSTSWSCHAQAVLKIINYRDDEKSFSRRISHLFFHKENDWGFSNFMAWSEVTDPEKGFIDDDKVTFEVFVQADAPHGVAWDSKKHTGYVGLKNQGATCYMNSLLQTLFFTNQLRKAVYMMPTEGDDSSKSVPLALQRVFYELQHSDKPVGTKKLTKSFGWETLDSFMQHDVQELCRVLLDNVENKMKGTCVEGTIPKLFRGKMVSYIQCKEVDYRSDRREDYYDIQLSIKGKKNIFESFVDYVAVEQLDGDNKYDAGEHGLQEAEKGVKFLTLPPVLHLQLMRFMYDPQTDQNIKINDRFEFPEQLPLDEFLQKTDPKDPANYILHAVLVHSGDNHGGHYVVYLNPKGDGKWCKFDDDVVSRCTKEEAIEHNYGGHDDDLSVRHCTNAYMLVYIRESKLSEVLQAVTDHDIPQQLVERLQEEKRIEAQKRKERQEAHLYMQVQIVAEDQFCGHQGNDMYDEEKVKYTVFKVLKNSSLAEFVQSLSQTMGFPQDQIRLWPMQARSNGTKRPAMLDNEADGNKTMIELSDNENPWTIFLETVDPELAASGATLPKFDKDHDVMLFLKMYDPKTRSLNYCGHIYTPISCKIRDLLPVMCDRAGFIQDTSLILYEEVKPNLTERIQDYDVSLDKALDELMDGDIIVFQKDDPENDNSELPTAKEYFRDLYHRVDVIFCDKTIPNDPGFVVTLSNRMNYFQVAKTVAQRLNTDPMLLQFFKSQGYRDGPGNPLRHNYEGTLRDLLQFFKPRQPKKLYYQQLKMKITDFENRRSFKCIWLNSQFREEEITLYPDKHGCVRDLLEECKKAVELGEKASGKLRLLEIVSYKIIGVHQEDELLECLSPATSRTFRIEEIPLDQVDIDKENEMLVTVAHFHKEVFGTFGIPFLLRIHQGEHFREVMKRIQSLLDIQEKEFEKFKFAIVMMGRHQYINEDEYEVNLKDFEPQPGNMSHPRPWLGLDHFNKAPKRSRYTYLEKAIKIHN
Chain of USP46 (P62068 whole entry): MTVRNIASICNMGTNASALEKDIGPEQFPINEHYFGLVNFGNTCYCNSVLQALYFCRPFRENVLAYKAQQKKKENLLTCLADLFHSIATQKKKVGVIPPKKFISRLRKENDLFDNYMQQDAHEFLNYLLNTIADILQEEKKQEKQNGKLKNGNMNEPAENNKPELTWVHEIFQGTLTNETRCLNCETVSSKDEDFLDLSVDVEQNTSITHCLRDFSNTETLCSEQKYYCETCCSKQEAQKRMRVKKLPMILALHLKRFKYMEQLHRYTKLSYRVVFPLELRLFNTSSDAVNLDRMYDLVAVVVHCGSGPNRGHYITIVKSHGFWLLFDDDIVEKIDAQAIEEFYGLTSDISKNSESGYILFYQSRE

O=C(CCl)Nc1cccc(NC(=O)c2ccccc2)c1
inactive: USP42 0.808 | USP46 0.291 | USP47 -0.303 | USP48 -0.0133 | USP5 0.0977 | USP54 -0.543 | USP7 0.0734 | USP8 0.244 | USP9X 0.246 | UniProt O00487 0.00956
